# Assay results reported in the supplement of paper PMC6853941.
# Unmarked numbers belong to inactive results.
# Test system: MCF10A
# Test: perturbation Mahalanobis distance of morphological profile vs DMSO controls (Mahalanobis distance (SD units)); higher = stronger morphological change, active = 7 or more
# Details: screen batch: Batch1_Mahalanobis_Distance; 72 h
# Description: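 MCF10A cells were seeded onto drugs dispensed acoustically into 384-well plates, using one dose per drug chosen from its human peak plasma concentration, and incubated for 72 h at 37 °C. Cells were stained for DNA, tubulin and mitochondria and imaged; 78 CellProfiler features were extracted, plate-normalised and compared with DMSO wells.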
row,Compound,perturbation Mahalanobis distance
1,O=C(CCCCCCC(=O)Nc1ccccc1)NO [Vorinostat] (9.8 µM),11 (active)
2,CN(C)CCCN1c2ccccc2Sc2ccc(C(F)(F)F)cc21 [Triflupromazine] (1.4 µM),4.75
3,Nc1ccn([C@@H]2O[C@H](CO)[C@@H](O)[C@@H]2O)c(=O)n1 [Cytarabine] (10.3 µM),12.2 (active)
4,CCc1c2c(nc3ccc(OC(=O)N4CCC(N5CCCCC5)CC4)cc13)-c1cc3c(c(=O)n1C2)COC(=O)[C@]3(O)CC [Irinotecan] (16.8 µM),11.9 (active)
5,NCCCC(N)(C(=O)O)C(F)F (stereo not drawn) [Eflornithine] (319.5 µM),2.24
6,N[C@@H](CC(=O)N1CCn2c(nnc2C(F)(F)F)C1)Cc1cc(F)c(F)cc1F [Sitagliptin] (4.8 µM),2.76
7,CC(=O)/C(C#N)=C(\O)Nc1ccc(C(F)(F)F)cc1 [Teriflunomide (A77 1726)] (66.9 µM),4.02
8,O=C1c2c(O)ccc(O)c2C(=O)c2c(NCCNCCO)ccc(NCCNCCO)c21 [Mitoxantrone] (3.4 µM),9.47 (active)
9,CCc1c2c(nc3ccc(O)cc13)-c1cc3c(c(=O)n1C2)COC(=O)[C@]3(O)CC [7-Ethyl-10-Hydroxy-Camptothecin] (16.78 µM),2.85
10,COC(=O)C1=C(C)NC(C)=C(C(=O)OCC(C)C)C1c1ccccc1[N+](=O)[O-] (stereo not drawn) [Nisoldipine] (13 µM),2.36
11,CO[C@H]1CC2CC[C@@H](C)[C@@](O)(O2)C(=O)C(=O)N2CCCC[C@H]2C(=O)O[C@H]([C@H](C)C[C@@H]2CC[C@@H](OCCO)[C@H](OC)C2)CC(=O)[C@H](C)/C=C(\C)[C@@H](O)[C@@H](OC)C(=O)[C@H](C)C[C@H](C)/C=C/C=C/C=C/1C [Everolimus] (0.95 µM),5.37
12,CC(=O)Nc1nnc(S(N)(=O)=O)s1 [Acetazolamide] (90 µM),3.52
13,CC(C)NCC(O)COc1ccc(CC(N)=O)cc1 (stereo not drawn) [Atenolol] (18.8 µM),2.37
14,CC(=O)O[C@]1(C(C)=O)CC[C@H]2[C@@H]3CCC4=CC(=O)CCC4=C3[C@@H](c3ccc(N(C)C)cc3)C[C@@]21C [Ulipristal Acetate] (3.9 µM),9.29 (active)
15,CCN(CC)Cc1cc(Nc2ccnc3cc(Cl)ccc23)ccc1O [Amodiaquine] (0.7 µM),2.08
16,O=c1n(CCCN2CCN(c3cccc(Cl)c3)CC2)nc2ccccn12 [Trazodone] (21.5 µM),2.62
17,COc1cc(Cc2cnc(N)nc2N)cc(OC)c1OC [Trimethoprim] (43.1 µM),4.35
18,CCN(CC)CCNC(=O)c1c(C)[nH]c(/C=C2\C(=O)Nc3ccc(F)cc32)c1C [Sunitinib] (0.73 µM),3.08
19,O=C1CCC(N2C(=O)c3ccccc3C2=O)C(=O)N1 (stereo not drawn) [Thalidomide] (19.4 µM),2.34
20,CNC(=O)c1cc(Oc2ccc(NC(=O)Nc3ccc(Cl)c(C(F)(F)F)c3)cc2)ccn1 [Sorafenib] (10.76 µM),2.94
21,C[C@@H](O[C@@H]1OCCN(Cc2nc(=O)[nH][nH]2)[C@@H]1c1ccc(F)cc1)c1cc(C(F)(F)F)cc(C(F)(F)F)c1 [Aprepitant] (20.7 µM),5.02
22,NC(=O)OCC(COC(N)=O)c1ccccc1 [Felbamate] (205.7 µM),2.24
23,CC(C)(Sc1cc(C(C)(C)C)c(O)c(C(C)(C)C)c1)Sc1cc(C(C)(C)C)c(O)c(C(C)(C)C)c1 [Probucol] (12.58 µM),2.88
24,CC(=O)NO [Acetohydroxamic Acid] (523.5 µM),4.11
25,CN1C(=O)CC(c2ccccc2)C1=O (stereo not drawn) [Phensuximide] (52.9 µM),3.2
26,CC(C)(C#N)c1cc(Cn2cncn2)cc(C(C)(C)C#N)c1 [Anastrozole] (0.51 µM),3.5
27,C[N+](C)(C)CCOC(N)=O [Carbachol] (37 µM),2.88
28,c1ccc([C@H]2CN3CCSC3=N2)cc1 [Levamisole] (11.7 µM),2.32
